Measured values as given in the supplement of paper PMC12819154, “High-throughput peptide-centric local stability assay extends protein–ligand identification to membrane proteins, tissues and bacteria” (Nature Structural & Molecular Biology, 2025).

compound: CN[C@@H]1C[C@H]2O[C@@](C)([C@@H]1OC)n1c3ccccc3c3c4c(c5c6ccccc6n2c5c31)C(=O)NC4 [staurosporine]; experiment: log2 fold change of tryptic peptide abundance, ligand vs vehicle (limited proteolysis) (log2 ratio); higher = more trypsin-susceptible (destabilized); details: ligand concentration: 20 uM; sample: mouse liver crude lysate; replicate design: treated separately

Chain of UniProt Q8R1Q8 (Q8R1Q8 whole entry): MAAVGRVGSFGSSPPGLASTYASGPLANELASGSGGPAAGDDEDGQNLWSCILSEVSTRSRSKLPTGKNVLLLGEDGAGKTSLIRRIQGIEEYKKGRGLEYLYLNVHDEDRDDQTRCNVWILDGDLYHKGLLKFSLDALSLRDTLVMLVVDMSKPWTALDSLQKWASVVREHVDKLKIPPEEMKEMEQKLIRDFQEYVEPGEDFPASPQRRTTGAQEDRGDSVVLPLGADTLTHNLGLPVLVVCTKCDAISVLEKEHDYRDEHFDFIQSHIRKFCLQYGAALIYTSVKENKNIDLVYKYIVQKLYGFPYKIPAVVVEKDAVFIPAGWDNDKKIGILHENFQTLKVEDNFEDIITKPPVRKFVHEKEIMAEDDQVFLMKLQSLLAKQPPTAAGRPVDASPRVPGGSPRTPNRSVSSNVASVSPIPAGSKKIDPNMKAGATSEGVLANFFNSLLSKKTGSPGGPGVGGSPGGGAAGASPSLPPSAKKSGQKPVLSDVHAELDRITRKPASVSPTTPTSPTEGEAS
Chain of UniProt Q91YH5 (Q91YH5 whole entry): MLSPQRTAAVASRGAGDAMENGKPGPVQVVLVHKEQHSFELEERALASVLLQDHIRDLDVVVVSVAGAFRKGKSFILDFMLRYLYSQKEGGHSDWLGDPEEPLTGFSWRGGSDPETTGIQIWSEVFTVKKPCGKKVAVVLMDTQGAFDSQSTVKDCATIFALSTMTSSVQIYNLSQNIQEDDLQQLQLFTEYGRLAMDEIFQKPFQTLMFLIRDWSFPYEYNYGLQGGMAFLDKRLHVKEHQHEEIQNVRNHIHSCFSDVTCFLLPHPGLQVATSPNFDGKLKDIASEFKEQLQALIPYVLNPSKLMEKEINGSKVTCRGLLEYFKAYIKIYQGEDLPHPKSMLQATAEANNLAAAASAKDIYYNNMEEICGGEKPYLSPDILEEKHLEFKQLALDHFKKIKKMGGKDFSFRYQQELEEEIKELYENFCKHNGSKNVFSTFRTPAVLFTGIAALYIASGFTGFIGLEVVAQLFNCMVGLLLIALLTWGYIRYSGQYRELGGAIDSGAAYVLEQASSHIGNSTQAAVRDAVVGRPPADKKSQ
Chain of UniProt P56593 (P56593 whole entry): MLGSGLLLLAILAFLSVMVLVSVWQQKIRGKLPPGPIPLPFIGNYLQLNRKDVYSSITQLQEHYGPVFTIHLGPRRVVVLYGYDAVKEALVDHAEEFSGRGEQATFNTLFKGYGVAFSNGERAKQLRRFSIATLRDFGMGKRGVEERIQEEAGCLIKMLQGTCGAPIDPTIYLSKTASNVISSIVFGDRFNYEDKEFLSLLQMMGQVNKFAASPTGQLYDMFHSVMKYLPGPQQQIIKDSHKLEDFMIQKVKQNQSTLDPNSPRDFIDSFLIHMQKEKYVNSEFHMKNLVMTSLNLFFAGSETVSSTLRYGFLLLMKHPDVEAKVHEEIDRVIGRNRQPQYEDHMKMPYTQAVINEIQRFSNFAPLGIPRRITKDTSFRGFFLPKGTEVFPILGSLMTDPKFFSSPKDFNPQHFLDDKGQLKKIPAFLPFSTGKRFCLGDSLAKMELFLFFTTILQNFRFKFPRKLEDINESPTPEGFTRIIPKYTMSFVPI
Chain of UniProt P48962 (P48962 whole entry): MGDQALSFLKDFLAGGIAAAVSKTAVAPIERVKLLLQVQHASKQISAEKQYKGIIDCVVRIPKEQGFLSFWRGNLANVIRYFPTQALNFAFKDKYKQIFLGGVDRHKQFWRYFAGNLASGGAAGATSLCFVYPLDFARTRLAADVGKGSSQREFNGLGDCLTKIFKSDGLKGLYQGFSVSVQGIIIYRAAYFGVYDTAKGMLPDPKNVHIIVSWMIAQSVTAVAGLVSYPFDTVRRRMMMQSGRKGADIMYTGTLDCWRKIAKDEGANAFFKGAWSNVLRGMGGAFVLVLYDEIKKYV
Chain of UniProt P11440 (P11440 whole entry, looked up): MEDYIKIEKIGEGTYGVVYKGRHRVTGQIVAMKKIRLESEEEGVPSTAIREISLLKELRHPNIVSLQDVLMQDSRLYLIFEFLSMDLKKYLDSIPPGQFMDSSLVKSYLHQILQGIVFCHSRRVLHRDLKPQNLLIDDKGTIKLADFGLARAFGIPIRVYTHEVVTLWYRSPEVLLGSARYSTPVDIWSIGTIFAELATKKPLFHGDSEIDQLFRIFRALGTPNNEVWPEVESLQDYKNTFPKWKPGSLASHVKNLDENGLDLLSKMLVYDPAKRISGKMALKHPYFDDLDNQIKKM
Chain of UniProt Q6P4S6 (Q6P4S6 whole entry): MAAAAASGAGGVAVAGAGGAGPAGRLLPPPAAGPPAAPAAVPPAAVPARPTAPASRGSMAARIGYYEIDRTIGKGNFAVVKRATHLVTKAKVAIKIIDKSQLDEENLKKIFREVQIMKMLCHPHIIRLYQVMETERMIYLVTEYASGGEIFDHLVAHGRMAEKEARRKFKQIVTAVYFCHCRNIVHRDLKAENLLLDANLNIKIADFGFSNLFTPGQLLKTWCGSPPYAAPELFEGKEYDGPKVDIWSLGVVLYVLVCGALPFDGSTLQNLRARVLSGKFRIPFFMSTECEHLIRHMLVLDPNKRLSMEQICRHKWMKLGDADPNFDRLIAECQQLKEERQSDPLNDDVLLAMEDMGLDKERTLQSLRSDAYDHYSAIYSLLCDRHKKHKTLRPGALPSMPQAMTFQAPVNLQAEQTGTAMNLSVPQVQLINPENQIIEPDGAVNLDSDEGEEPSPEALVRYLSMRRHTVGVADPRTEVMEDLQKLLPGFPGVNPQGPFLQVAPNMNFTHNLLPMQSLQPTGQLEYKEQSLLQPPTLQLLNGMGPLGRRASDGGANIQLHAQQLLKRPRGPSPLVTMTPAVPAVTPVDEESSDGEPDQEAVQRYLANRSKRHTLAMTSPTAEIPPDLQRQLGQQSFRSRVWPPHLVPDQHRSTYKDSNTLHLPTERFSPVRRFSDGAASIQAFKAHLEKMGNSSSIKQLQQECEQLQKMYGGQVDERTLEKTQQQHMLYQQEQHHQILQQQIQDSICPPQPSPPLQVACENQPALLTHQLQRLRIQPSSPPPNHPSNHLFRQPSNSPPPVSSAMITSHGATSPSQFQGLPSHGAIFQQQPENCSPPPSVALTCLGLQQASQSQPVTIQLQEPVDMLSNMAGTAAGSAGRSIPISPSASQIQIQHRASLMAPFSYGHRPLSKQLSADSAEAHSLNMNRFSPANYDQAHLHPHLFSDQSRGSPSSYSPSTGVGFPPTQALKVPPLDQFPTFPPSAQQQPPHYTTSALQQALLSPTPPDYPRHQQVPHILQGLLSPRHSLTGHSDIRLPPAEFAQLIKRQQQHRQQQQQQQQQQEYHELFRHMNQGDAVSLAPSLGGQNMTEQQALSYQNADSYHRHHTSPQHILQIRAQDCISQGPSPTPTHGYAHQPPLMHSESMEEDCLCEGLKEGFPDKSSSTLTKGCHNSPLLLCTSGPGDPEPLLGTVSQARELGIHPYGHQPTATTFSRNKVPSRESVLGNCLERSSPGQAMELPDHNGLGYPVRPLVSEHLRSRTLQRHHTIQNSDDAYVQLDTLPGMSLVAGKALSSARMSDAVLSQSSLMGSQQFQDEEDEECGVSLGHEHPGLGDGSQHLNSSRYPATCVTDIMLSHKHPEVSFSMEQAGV

**Q.** For “UniProt Q8R1Q8 (peptide sequence: NIDLVYK, peptide start residue: 292)”, which log2 fold change is on record?
**A.** 0.28

**Q.** “UniProt P48962 (peptide sequence: MMMQSGRK, peptide start residue: 238)” was tested. Which log2 fold change did it give?
**A.** 0.293

**Q.** For “UniProt Q91YH5 (peptide sequence: ALASVLLQDHIR, peptide start residue: 45)”, which log2 fold change is on record?
**A.** 0.309

**Q.** How did the log2 fold change turn out when “UniProt P11440 (peptide sequence: IGEGTYGVVYK, peptide start residue: 10)” was run?
**A.** -2.03

**Q.** For “UniProt Q6P4S6 (peptide sequence: LIAECQQLKEER, peptide start residue: 329)”, which log2 fold change is on record?
**A.** -1.43

**Q.** “UniProt P56593 (peptide sequence: FSNFAPLGIPR, peptide start residue: 360)” was tested. Which log2 fold change did it give?
**A.** -0.352
